CHRM1 antagonist – human M1 muscarinic receptor antagonists, primary screen, CHO-K1 cells, Fluo-8 calcium fluorescence, 1536-well; Muscarinic acetylcholine receptor M1 (Homo sapiens), P11229; CHO-K1 hM1, ACh EC80 antagonist; 360,000 compounds, 1.3% hits; AID 588852, 2011; inhibition, % at 3 µM;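 active means percent inhibition above its own plate's cutoff, namely the mean of that plate's compound wells plus 3 SD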;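 further: peak over basal fluorescence ratio during 140 s after agonist addition; 0% = ACh EC80 plus DMSO and 100% = DMSO alone without agonist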
Target sequence (P11229 whole entry, looked up): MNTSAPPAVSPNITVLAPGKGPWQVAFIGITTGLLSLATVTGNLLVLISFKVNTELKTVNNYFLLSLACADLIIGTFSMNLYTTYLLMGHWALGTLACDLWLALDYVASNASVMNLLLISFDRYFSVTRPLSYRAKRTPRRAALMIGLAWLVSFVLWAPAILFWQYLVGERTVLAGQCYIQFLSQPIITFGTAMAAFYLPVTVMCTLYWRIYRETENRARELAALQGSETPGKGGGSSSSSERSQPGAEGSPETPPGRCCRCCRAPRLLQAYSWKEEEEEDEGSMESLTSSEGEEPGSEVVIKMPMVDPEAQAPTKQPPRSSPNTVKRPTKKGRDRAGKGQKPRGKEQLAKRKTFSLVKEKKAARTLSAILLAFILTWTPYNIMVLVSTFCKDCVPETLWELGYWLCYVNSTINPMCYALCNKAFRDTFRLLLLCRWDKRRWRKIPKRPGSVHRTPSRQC
CHO-K1 Ca antag – nonselective inhibitor or artifact in parental CHO-K1 cells; 360,000 compounds, 0.6% hits; ATP-induced calcium, Fluo-8 fluorescence; inhibition, % at 3 µM;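 active means inhibition above a per-plate cutoff, the plate's mean sample inhibition plus 3 SD, cut at about 24% in these data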;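 further: 0% = DMSO plus EC80 ATP and 100% = DMSO alone without ATP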
M1 ag parental – counter-screen for M1 agonists: effect in parental CHO-K1 cells | activation, % at 3 µM | Fluo-8 calcium fluorescence; scaled to maximal ATP response, vehicle zero | 360,000 compounds, 0.48% hits; in the data active means activation above about 15%;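 further: untransfected CHO-K1 host cells lacking M1 receptor as counterscreen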
M1 ag – human M1 muscarinic receptor agonists, primary screen, Fluo-8 calcium fluorescence, CHO-K1 cells, HTS | Muscarinic acetylcholine receptor M1 (Homo sapiens), P11229 | CHO-K1 hM1, agonist mode; 0% DMSO, 100% acetylcholine EC100 | activation, % at 3 µM | 360,000 compounds, 0.33% hits;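 active means activation above the run's mean compound activation plus 3 SD, cut at about 16% in these data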;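 further: peak over basal fluorescence ratio within a 140 s kinetic read after compound addition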
M1 PAM – human M1 muscarinic receptor positive allosteric modulators, primary screen, CHO-K1 cells, Fluo-8 calcium fluorescence, 1536-well; CHO-K1 hM1, ACh EC20; 0% = ACh EC20, 100% = maximal ACh; activation, % at 3 µM; 360,000 compounds, 0.088% hits; AID 588819, 2011; in the data active means activation above about 19%, passing the limit was not always enough
CHO-K1 Ca PAM – nonselective calcium activators in parental CHO-K1 cells, primary screen, counter-screen for M1 PAM project, cell-based, Fluo-8 calcium fluorescence, full deck, 1536-well. 360,000 compounds, 0.02% hits. AID 602247, 2012. activation, % at 3 µM. ATP EC20; 0% at ATP EC20, 100% at ATP max;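 active means activation above the run cutoff, the mean activation of all test compounds plus 3 SD, cut at about 40% in these data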;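 further: peak over basal fluorescence ratio in a 140 s read after ATP addition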
The depositor's hits bear a star; ! = not confirmed by another sample. The list is not random: actives were taken first. Their share in the collection is about 2.3%.

SMILES	CHRM1 antagonist	CHO-K1 Ca antag	M1 ag parental	M1 ag	M1 PAM	CHO-K1 Ca PAM
COc1ccc(NC(=O)C(=O)NCC2CCCN2S(=O)(=O)c2cc(C)ccc2C)cc1 (stereo unspecified)	-12.9	51.7*	0.5	-4.5	3.2	11.9
COc1ccc(Cl)c(-c2cc(C(=O)Nc3ccc(F)cc3)[nH]n2)c1	11.5	9.7	4.5	0.0	-8.7	-7.8
CC(=O)c1cccc(CN2CCN(Cc3ccc(C)cc3)C(CCO)C2)c1 (stereo unspecified)	40.2*	-11.1	1.4	-9.1	-19.6	9.8
CC(=O)c1ccc(NC(=S)N(CCCN(C)C)Cc2ccccc2)cc1	43.9*	2.5	10.8	-4.2	-21.1	4.6
CC(=O)c1ccc(N2CCN(C3CCC(C(C)(C)C)CC3)CC2)cc1 (stereo unspecified)	38.9*	6.3	-0.3	-11.4	-22.0	-23.9
Cc1cc(NC(=O)CS(=O)(=O)c2cn(Cc3cccc(F)c3)c3ccccc23)no1	-9.4	-2.0	2.5	17.0*	20.1	6.6
Cn1c(CCN2CCN(c3ccccn3)CC2)nc2cc(NS(=O)(=O)c3ccc(Cl)cc3)ccc21	98.1*	8.6	7.1	-0.8	-24.2	-8.9
C/C(CC(=O)N(C(C)C)C(C)C)=N\NC(=O)c1ccccc1Br	-6.8	-5.8	0.8	-7.0	3.0	18.3
OCC1(Cc2cccc(C(F)(F)F)c2)CCN(Cc2cc3ccccc3o2)CC1	-0.2	-10.1	1.4	-5.5	-3.6	6.4
CC(C)C[C@H]1CNC(=S)N1CC1CCN(CCCC2CCCC2)CC1	75.4*	-15.1	0.8	-11.2	-31.1	8.8
COc1ccc(C2(C)NC(=O)N(CC(=O)Nc3cccnc3Cl)C2=O)cc1 (stereo unspecified)	-7.3	-0.2	6.0	10.2	8.0	-2.6
C[C@H](NC(=O)c1ccc(C(C)(C)C)cc1)C(=O)N1CCN(C/C=C/c2ccccc2)CC1	46.3*	-21.8	4.8	38.4*	-15.9	15.5
Cc1ccc(NC(=O)c2ncn(CCCNCCCc3ccccc3)n2)cc1C	-4.9	-17.4	1.9	17.7*	1.4	22.0
Cc1ccc(NC(=S)NCCN2CCOCC2)cc1F	-9.6	-16.5	0.1	-2.7	10.9	14.2
Cc1nnc(SC(C)C(=O)Nc2ccc(N3CCOCC3)cc2)n1Cc1ccccc1 (stereo unspecified)	-14.7	-3.7	1.4	-2.4	12.7	8.9
CCn1c(C)c(C(C)=O)c(N2CCN(c3ccccn3)CC2)nc1=S	64.4*	-31.8	0.5	-13.9	-33.4	-7.5
COc1cc(/C=N/NS(=O)(=O)c2ccccc2)c(OC)c(OC)c1	-13.1	-3.6	16.3*	-3.8	7.4	11.2
FC(F)Sc1ccc(-n2c(-c3ccc(Cl)cc3)c[n+]3c2CCC3)cc1	61.3*	-0.2	0.1	-5.9	-20.8	-4.8
CC1(C(=O)NS(=O)(=O)C2CC2)CCCN(C(=O)c2ccco2)C1 (stereo unspecified)	-9.1	-0.6	0.3	0.0	8.8	-2.4
Cc1ccc2c(c1)C1CN(C)CCC1N2S(=O)(=O)c1cc(C(F)(F)F)ccc1Cl (stereo unspecified)	-3.1	5.8	0.3	4.5	13.4	-18.9
CCC(=O)Nc1ccc2c(c1)nc(CCN1CCN(c3ccccc3)CC1)n2C	42.8*	7.9	-0.1	-9.2	-21.0	-23.5
NC(=O)CSc1nnnn1CC(CC(=O)O)c1ccccc1 (stereo unspecified)	0.2	24.8*	-0.1	-0.3	11.4	-5.7
Cc1cc(NC(=O)CS(=O)(=O)c2cn(Cc3ccc(F)cc3)c3ccccc23)no1	17.0	-4.1	9.8	32.1*	10.7	1.9
O=C(CCc1ccccc1)Nc1ccnn1C1CCN(C/C=C/c2ccccc2)CC1	-6.0	-13.1	1.9	-0.4	-2.3	10.0
CC1CCCCN1CCNC(=O)c1ccc2c(c1)N(Cc1ccccc1F)C(=O)c1ccccc1S2=O (stereo unspecified)	47.8*	-16.2	3.7	-3.5	-18.4	26.7
SMILES	CHRM1 antagonist	CHO-K1 Ca antag	M1 ag parental	M1 ag	M1 PAM	CHO-K1 Ca PAM
COCCCNC(=O)c1sc2ncn(CC(=O)Nc3ccc(C)c(Cl)c3)c(=O)c2c1C	-10.2	-18.7	4.5	-2.9	2.1	39.9*
CC(C)(O)C#Cc1ccc(CN2CCN(C3CCCCC3)C(CCO)C2)cc1 (stereo unspecified)	25.2*	10.4	4.3	-10.7	-27.4	-3.2
COc1ccc(Nc2nc3cc(-c4ccccc4C)sc3c(=O)n2C)cc1OC	-4.9	-5.2	0.3	-1.6	2.0	12.0
CC(C)(C)OC(=O)NCCCCCNC(=O)c1nc[nH]c1C(=O)NCc1ccc(CNC(=O)OC(C)(C)C)cc1	67.8*	14.5	15.5*	6.0	-29.7	-10.6
CSc1ccc(CN2CCN(C3CCCC3)C(CCO)C2)cc1 (stereo unspecified)	60.1*	-19.6	0.8	-8.6	-25.7	18.9
CC(NS(=O)(=O)/C=C/c1ccccc1)C(=O)NCCc1ccc(S(N)(=O)=O)cc1 (stereo unspecified)	-3.6	-10.3	1.1	-4.8	3.4	-3.3
COC(=O)c1sccc1NC(=S)N1CCCCC1	-10.5	16.0	-0.3	-3.5	6.7	4.5
O=c1c2sccc2nc(SCc2cc(=O)n3cc(Cl)ccc3n2)n1-c1ccc(F)cc1	10.6	-7.4	15.1*	-3.0	-6.5	24.7
Cc1ccc2nc(-c3ccccn3)c(N)n2c1	-10.5	-2.5	-0.3	-2.8	-3.6	-3.1
COc1ccc(CNC(=O)C2CCN(S(=O)(=O)c3ccc4c(c3)CC(C)N4C(C)=O)CC2)cc1 (stereo unspecified)	-4.7	-15.2	6.7	-1.8	2.0	13.5
CCOC(=O)C1(CC2CCCCO2)CCN(Cc2cc3ccccc3[nH]2)CC1 (stereo unspecified)	28.6*	9.1	57.1*	62.2*	-31.9	-8.3
CN(CC1CCCN(CCc2ccc(Cl)cc2)C1)C(=O)c1ccco1 (stereo unspecified)	34.9*	-11.0	-0.5	-5.9	-16.2	14.9
COCCNC(=O)c1ccc(N2CC3CC(C2)c2cccc(=O)n2C3)c(NC(=O)c2ccccc2Cl)c1 (stereo unspecified)	-18.9	-17.0	1.4	26.2*	4.5	23.0
Cc1c(C(=O)N2CCN(c3ccccc3)CC2)sc2ncnc(N3CCN(c4ccccn4)CC3)c12	-3.3	-13.1	2.5	-2.8	2.9	0.9
CN(C)c1ccc(/C=C2\Oc3ccc(C#Cc4cccc(N)c4)cc3C2=O)cc1	35.1*	2.5	10.4	28.7*	-18.2	-13.1
CC(=O)n1cc([C@H]2C=C(C(=O)NCc3ccccc3)O[C@@H](OCc3ccc(CO)cc3)C2)c2ccccc21	12.0	-10.7	5.4	-5.5	-7.6	12.4

Source: PubChem BioAssay
